Source: PubChem (National Center for Advancing Translational Sciences (NCATS))
G9a inh: qHTS Assay for Inhibitors of Histone Lysine Methyltransferase G9a | G9a H3K9 monomethylation, AlphaScreen, 2 h | Potency, µM (top dose mostly 102 µM), inactives show top-dose activity, negative = inhibition, actives largely listed as inhibitors | actives 8.8% (n = 350,000) | AID 504332, 2011; further: on the % scale 0 is the no-effect control and ±100 the full control effect; nearly all actives have a fitted effect of over 75% in size
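Step 1: enzyme (final 20 nM) with compound, 15 min RT. Step 2: substrate peptide 500 nM and SAM 20 uM, 2 h RT. Step 3: anti-H3K9me1 antibody and AlphaScreen beads, 10 min, then plate read.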
VDR inhibitor: Inhibitors of the vitamin D receptor (VDR): qHTS | Vitamin D3 receptor (Homo sapiens), P11473 | VDR-SRC2-3 peptide fluorescence polarization, 2 h | Potency, µM, inactives show max response, negative = inhibition, usual class: inhibitors | actives 0.93% (n = 400,000) | AID 504847, 2011; further: on the % scale 0 is the no-effect control and ±100 the full control effect
Target sequence (P11473 whole entry, looked up): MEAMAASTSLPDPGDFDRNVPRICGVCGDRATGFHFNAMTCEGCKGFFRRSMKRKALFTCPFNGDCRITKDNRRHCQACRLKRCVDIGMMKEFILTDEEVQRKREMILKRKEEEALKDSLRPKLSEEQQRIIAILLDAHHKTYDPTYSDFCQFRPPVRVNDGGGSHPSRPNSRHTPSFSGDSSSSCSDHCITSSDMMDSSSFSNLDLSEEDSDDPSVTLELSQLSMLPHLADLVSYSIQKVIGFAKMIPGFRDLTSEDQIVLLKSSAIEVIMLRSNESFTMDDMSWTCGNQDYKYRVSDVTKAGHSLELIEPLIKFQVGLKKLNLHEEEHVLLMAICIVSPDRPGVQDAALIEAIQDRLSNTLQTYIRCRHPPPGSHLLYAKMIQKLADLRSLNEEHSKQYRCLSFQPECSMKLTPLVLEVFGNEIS
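Reagent solutions, kept cold and dark, are dispensed first; compounds are then pinned in at 23 nl, plates briefly spun, and incubated 2 h at ambient temperature. Inhibition of VDR–SRC2-3 peptide binding is read by fluorescence polarization.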
JMJD2A Tudor: qHTS Assay for Inhibitors of JMJD2A-Tudor Domain. AlphaScreen JMJD2A-Tudor / H3K4me3 peptide binding. actives 4.4% (n = 390,000). Lysine-specific demethylase 4A (Homo sapiens), O75164. Potency, µM (series often up to 114 µM), for inactives: top-dose activity change, negative = inhibition, most hits filed as inhibitors. AID 504339, 2011; further: on the % scale 0 is the no-effect control and ±100 the full control effect; nearly all actives have a fitted effect of over 50% in size
BAZ2B block: qHTS Assay for Inhibitors of BAZ2B. Bromodomain adjacent to zinc finger domain protein 2B (Homo sapiens), Q9UIF8. AlphaScreen BAZ2B-H3K14Ac peptide displacement. Potency, µM (highest dose often 114 µM), inactives show at the highest dose activity change, negative = inhibition, most hits filed as inhibitors. actives 4.4% (n = 360,000). AID 504333, 2011; further: on the % scale 0 is the no-effect control and ±100 the full control effect; nearly all actives have a fitted effect of over 60% in size
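Protein-peptide AlphaScreen: BAZ2B 50 nM, b-H3K14Ac 50 nM, 1x PBS pH 7.4 + 0.01% Tween-20. Preincubation 30 min RT; cpd 30 min RT (top 110 uM); beads 20 min RT, light-protected.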
PLK1 PBD inh: qHTS for Inhibitors of PLK1-PDB (polo-like kinase 1 - polo-box domain): Primary Screen; AID 720504, 2013; Serine/threonine-protein kinase PLK1 (Homo sapiens), P53350; actives 2.8% (n = 360,000); Potency, µM, for inactives: max response, negative = inhibition, most hits filed as inhibitors; Plk1 PBD binding of FITC phosphopeptide, fluorescence polarization; further: series mostly up to about 57 µM; on the % scale 0 is the no-effect control and ±100 the full control effect; nearly all actives have a fitted effect of over 65% in size
HP1b binding inh: HTS for Inhibitors of HP1-beta Chromodomain Interactions with Methylated Histone Tails | AlphaScreen HP1-beta / biotin-H3K9me3 peptide binding | Potency, µM (series often up to 114 µM), without a hit: top-dose activity change, negative = inhibition, usual class: inhibitors | actives 0.56% (n = 390,000); further: nearly all actives have a fitted effect of over 70% in size
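Compound inhibition of the preformed complex between 50 nM HP1-beta and 50 nM biotinylated H3K9me3 peptide was read by AlphaScreen. Buffer was PBS pH 7.4 with 0.01% Tween-20. Incubations ran 30 min at room temperature, with 10 ug/mL donor/acceptor beads.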
* hit, by the source's call; ? = inconclusive; nt = no result shown; [ ] = remark or other dose. Shown are actives, neighbours in structure and some others; about 11% of the full set was active somewhere. The call rests on the fitted dose curve; in most records, active means well fitted curve in the direction sought with a large enough effect; inconclusive means small, poorly fitted or top-dose-only effect, or another doubt; inactive means no such curve, though single readings can be large; an effect the other way counts as inactive or inconclusive. Potency means the concentration at half of the fitted maximal effect.

SMILES | G9a inh | VDR inhibitor | JMJD2A Tudor | BAZ2B block | PLK1 PBD inh | HP1b binding inh
Cc1c(N=Nc2ccc(O)cc2)c(=O)n(-c2ccccc2)n1C | -1% | -2% | -22% | ? | -6% | 14%
CN(C(=O)COC(=O)c1ccccc1Nc1ccccc1)c1c(N)n(Cc2ccccc2)c(=O)[nH]c1=O | 14µM* | -4% | -20% | -26% | 7% | 15%
CC12CN3CC(C)(CN(C1)C3c1ccccc1F)C2 (configuration not stated) | nt | -4% | -2% | -3% | -9% | 27%
CCCCN1C(=O)N(C)C2NC(=S)NC21 (configuration not stated) | nt | 10% | 18% | -1% | 1% | 44%
CS(=O)(=O)c1cccc(S(=O)(=O)N2CCCCCC2)c1 | 41% | -8% | -10% | 1% | -6% | 22%
O=C(ONC(=O)C1C2C=CC(C2)C1C(=O)NOC(=O)c1ccccc1)c1ccccc1 (configuration not stated) | nt | -9% | 0.79µM* | nt | 6% | 52%
COc1cc(OCc2ccc(C)cc2)ccc1CNC[C@H]1O[C@@H](n2cnc(C(N)=O)n2)[C@H](O)[C@@H]1O | nt | -1% | -17% | nt | -8% | 16%
COc1cc(/C=C2\SC(=O)N(c3ccccc3Cl)C2=O)cc([N+](=O)[O-])c1O | 11µM* | -17% | 35µM* | 25µM* | ? | ?
CCCCCSc1nc2c(c(=O)[nH]c(=O)n2C)n1CC | nt | ? | -8% | nt | 21µM* | 3%
O=C(O)c1ccc2c(=O)[nH]c(CCl)nc2c1 | 56µM* | -15% | ? | -39% | ? | 84%
N#Cc1cccc(-c2cncnc2NCc2cccs2)c1 | 9%[0.501 µM] | -3% | nt | nt | nt | nt
COc1ccc2c(c1)c(=O)oc1c(C)c(OC(C)C(=O)N[C@@H](Cc3c[nH]c4ccc(O)cc34)C(=O)O)ccc12 (some centres not stated) | nt | -6% | ? | 50µM* | -7% | 6%
CCN1C(=O)/C(=C/c2ccc(C)s2)NC1=S | 13µM* | -8% | -26% | -34% | -7% | 26%
CC(C)(C)C(=O)Nc1ccc(Sc2ccc([N+](=O)[O-])cc2)cc1 | -18%[59 µM] | 2% | -19% | -9% | -10% | 6%
CC(=O)Nc1cccc(NC(=O)CSc2nn3c(=O)c(C)nnc3s2)c1 | 34%[12.7 µM] | -20% | ? | 8% | -18% | 57%
COc1cc(CN(C(=O)c2ccc(OC(C)C)cc2)c2ccccn2)cc(OC)c1OC | -18%[59 µM] | -3% | -11% | -19% | nt | 27%
O=C(Nc1ccc(CN2CCOCC2)cc1)c1cccc(-c2cc3ccccc3oc2=O)c1 | ? | 25% | -25% | 79µM* | -1% | 15%
Cc1ccc(C2=NOC3(CC(=O)N(c4ccc(C)cc4)C3=O)C2)cc1 (configuration not stated) | nt | -11% | 3% | -3% | -3% | 29%
Cc1ccc(NC(=O)Cn2c(=O)n(CC(=O)NCCc3ccccc3)c(=O)c3ccccc32)cc1C | -15%[59 µM] | -24% | -12% | -4% | nt | 27%
O=S(=O)(Nc1ccc(O)c2ccccc12)c1ccc(F)cc1 | nt | ? | 50µM* | nt | 27µM* | ?
CCc1ccc(C(=O)c2cn(CC(=O)Nc3cc(C)ccc3C)c3nc(C)ccc3c2=O)cc1 | 2%[59 µM] | -4% | -31% | -2% | nt | -8%
Cc1c(Cl)cccc1NC(c1ccc(F)cc1)c1nnc(-c2ccccc2)o1 (configuration not stated) | 20%[59 µM] | 1% | 15% | 3% | nt | 85%
CCN(C(=O)COC(=O)C1CC1C)c1c(N)n(Cc2ccccc2)c(=O)[nH]c1=O (configuration not stated) | ? | ? | 3% | 7% | -2% | 14%
CN(C)c1ccc(NC(=O)c2ccc(N3CCOCC3)nc2)cc1 | 7.9µM* | 79µM* | ? | ? | -15% | -14%
